Source: PubChem BioAssay (NCI)
About 79,000 compounds went through this panel and 15% of them were active in at least one assay; those are over-represented in the sample as a whole. Unmarked numbers belong to inactive results. Calls of active or inactive are those of the source. No stated cut-off is given here; in the data, active means growth inhibition above about 70%; inactive means the rest.

Experiment: NCI Yeast Anticancer Drug Screen. Data for the sgs1 strain (AID 173);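 further: 0% = growth of vehicle-only control cultures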
Details: S. cerevisiae sgs1 mutant, stronger effect = higher value
Procedure: Growth inhibition of yeast strains with defined genetic alterations is measured as a screen for potential anti-cancer activity. Selected strains with alterations in DNA damage repair or cell cycle control were exposed to compounds and growth inhibition was measured relative to vehicle treated controls. The strain used in this assay is sgs1

| Compound | growth inhibition (at 1.2 µM) [%] | growth inhibition (at 3.7 µM) | growth inhibition (at 11.0 µM) | growth inhibition (at 33.0 µM) | growth inhibition (at 100.0 µM) |
| --- | --- | --- | --- | --- | --- |
| COC(=O)CSSCc1ccc([N+](=O)[O-])cc1 | -20 | -24% | 33% | 87% (active) | 99% (active) |
| c1ccc(-c2ccnc3c2ccc2c(-c4ccccc4)ccnc23)cc1 | 12 | 11% | 62% | 98% (active) | 96% (active) |
| CN(CCc1ccccn1)c1ccc2c(c1)Cc1ccccc1-2 | 26 | 71% (active) | 88% (active) | 87% (active) | 88% (active) |
| CCN(CC)[P+](c1ccccc1O)(N(CC)CC)N(CC)CC | -82 | -50% | -25% | 11% | 74% (active) |
| CCCCCCCCCCCC(=O)N(C)C | -18 | -8% | -13% | 34% | 98% (active) |
| O=C(O)C1CCCCC1c1c2ccc(=O)c(O)c-2oc2c(O)c(O)ccc12 (stereo not given) | -11 | -20% | -16% | 33% | 74% (active) |
| CC(/C=C/c1ccc(Cl)cc1)=N\NC(=S)NCC(C)C | -13 | -8% | -6% | 7% | 34% |
| CCN(CC)C(=S)N/N=C(/C)c1cccc(/C(C)=N\NC(=S)N(CC)CC)n1 | -14 | -3% | 7% | 39% | 88% (active) |
